The record followed here is PubChem BioAssay AID2606 (The Scripps Research Institute Molecular Screening Center, 2010).

About 160 (0.05%) of roughly 320,000 compounds were called active. Rule as the data show it: active = inhibition above about 38%; inactive = the rest. Only a selection was taken, and actives are over-represented in it overall.

The target in this assay is Serine protease Rv3671c (Mycobacterium tuberculosis (strain ATCC 25618 / H37Rv)) (UniProt P9WHR9). Put plainly: inhibition of M. tuberculosis membrane protease Rv3671c – biochemical, fluorescence polarization, M. tuberculosis H37Rv, primary screen (AID 2606).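 Also: extracellular domain of Rv3671c used as enzyme; 0% = enzyme with DMSO and 100% = no enzyme.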 To be noted: at 5.96 µM; hits give high values.
Chain of Serine protease Rv3671c (Mycobacterium tuberculosis (strain ATCC 25618 / H37Rv)) (P9WHR9 whole entry, looked up, the tested form may be a part): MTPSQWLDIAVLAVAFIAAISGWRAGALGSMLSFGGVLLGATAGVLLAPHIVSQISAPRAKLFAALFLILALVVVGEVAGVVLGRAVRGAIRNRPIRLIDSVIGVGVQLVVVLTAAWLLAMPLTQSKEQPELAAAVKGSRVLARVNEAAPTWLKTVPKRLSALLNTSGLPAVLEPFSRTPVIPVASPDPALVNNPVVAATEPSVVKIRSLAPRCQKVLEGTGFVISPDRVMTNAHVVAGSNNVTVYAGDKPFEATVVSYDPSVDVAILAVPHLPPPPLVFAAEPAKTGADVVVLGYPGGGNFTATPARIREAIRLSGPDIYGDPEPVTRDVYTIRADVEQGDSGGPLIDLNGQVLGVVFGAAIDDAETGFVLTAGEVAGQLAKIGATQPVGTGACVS
As for `O=C1CN(C(=O)COc2c(Cl)cccc2Cl)c2ccccc2N1`, the inhibition is 0.62% (inactive).

As to `CCNc1nc(N)nc(Oc2ccc(OCC)nn2)n1`, the inhibition was 1.15% (inactive).

Take `C[C@@H](C(=O)Nc1ccc2ccccc2c1)[C@@H]1C[C@@]1(C)[C@@H](NC(=O)c1cccnc1)c1ccccc1`: the inhibition is -17.9% (inactive).

Take `Cc1ccccc1CSc1nnc(CCCCCNC(=O)OC(C)(C)C)o1`: the inhibition was -2.88% (inactive).

Regarding `CCC(C)c1ccc(NC(=O)COC(=O)C2CCCC2)cc1` (stereo unspecified), the inhibition is -4.19% (inactive).

Regarding `Cc1ccc2c(c1)N(CCCC(=O)NCc1cccnc1)C(=O)CO2`, the inhibition is 5.63% (inactive).

Consider `CN=C1C=C/C(=N/N=c2\ccn(O)cc2C)C=C1C`, for which the inhibition is -17.4% (inactive).

For the molecule `COC(=O)C1=C(C)N(C(C)c2ccccc2)C(=O)/C1=C\c1ccco1` (stereo unspecified), the inhibition was 4.05% (inactive).

As to `CC(C(=O)N1CCN(c2ccccc2F)CC1)c1ccc([N+](=O)[O-])cc1` (stereo unspecified), the inhibition is 7.31% (inactive).

With `CCCC(C)c1nnc(NC(=O)C2CC(=O)N(c3ccc(OCC)cc3)C2)s1` (stereo unspecified), the inhibition was 9.03% (inactive).

Regarding `COCCN(C(=O)CSCc1ccc(C)cc1)c1c(N)n(CC(C)C)c(=O)[nH]c1=O`, the inhibition is 8.34% (inactive).

Take `C=C1CCC(N(O)c2cc(C)on2)C(=C)CCC2C1CC2(C)C` (stereo unspecified): the inhibition was -8.68% (inactive).

With `Cc1cnc(C(=O)N2CCCC(C(=O)c3ccc(C(F)(F)F)cc3)C2)cn1` (stereo unspecified), the inhibition is -4.62% (inactive).

In the case of `O=C(Nc1cc(S(=O)(=O)Nc2ccc(Cl)cc2)ccc1O)c1ccc(F)cc1F`, the inhibition was -20% (inactive).

On to `NS(=O)(=O)c1ccc(NC(=S)Nc2ccc(Br)c(Cl)c2)cc1`, for which the inhibition was -3.02% (inactive).

As to `CCOC(=O)[C@@H]1[C@H]2COc3ccc(Br)cc3[C@H]2N2C(=O)N(c3ccc(C)cc3)C(=O)[C@@]12C`, the inhibition is 0.17% (inactive).

In the case of `NNC(=O)c1cnn(-c2ccccc2)c1C(F)(F)F`, the inhibition is 2.2% (inactive).

Regarding `COc1cccc(CNC(=O)Cn2c(=O)oc3cc(S(=O)(=O)N4CCCCC4)ccc32)c1`, the inhibition is -26.5% (inactive).

On to `COC(C/C=C/C(=O)[C@@H](C)OCc1ccccc1)OC`, for which the inhibition was -4.04% (inactive).

As for `CC(C)CC(COCc1ccc(Cl)cc1)N1CCN(C(=O)c2ccc(C(F)(F)F)cc2)CCC1=O` (stereo unspecified), the inhibition was -15.8% (inactive).

`C=CC(COCc1ccccc1)N(CC(=O)OC)S(=O)(=O)c1cc(Br)ccc1OC` (stereo unspecified): the inhibition is 0.38% (inactive).

For `O=S(=O)(c1cc(Cl)ccc1Cl)N1CCN(Cc2ccco2)CC1`, the inhibition was -5.87% (inactive).

Take `CC(C)CCNC(=O)c1cccnc1Sc1ccccc1`: the inhibition was -12.3% (inactive).

Consider `Cc1ccc(-n2c(SCC(=O)Nc3ncc(Cl)cc3Cl)nc3ccccc32)cc1`, for which the inhibition is -17.4% (inactive).

On to `CCCCn1c(=S)[nH]c2cc(S(=O)(=O)N3CCCCC3)ccc21`, for which the inhibition was -12.1% (inactive).

As to `CCOc1ccc(OCC)c(NC(=O)CN(C)S(=O)(=O)c2cccc3nsnc23)c1`, the inhibition is 4.81% (inactive).

In the case of `COc1ccc(C(=O)c2c3ccc([N+](=O)[O-])cc3[n+]([O-])n2CCCN)cc1`, the inhibition was -2.98% (inactive).

In the case of `Cc1cc(NC(=O)CN2C(=O)NC(CC(C)C)C2=O)no1` (stereo unspecified), the inhibition is 2.81% (inactive).

Regarding `COc1ccc(Cn2c(O)c(/C=C3/C=CC=N3)c(=O)[nH]c2=O)cc1`, the inhibition is -6.46% (inactive).

Regarding `Cc1ccc(-c2ccnc3nc(Sc4ncc(C(F)(F)F)cc4Cl)nn23)cc1`, the inhibition was -7.05% (inactive).

Regarding `O=C(O)C(c1ccccc1)C1(O)CCCCC1` (stereo unspecified), the inhibition is 8.1% (inactive).

In the case of `COc1ccc(Br)cc1CN1CCN(C(=O)c2cccc(OC)c2OC)CC1`, the inhibition was -2.08% (inactive).

Take `COc1cc(C(=O)NCc2ccncc2)cc(Br)c1OCc1ccccc1`: the inhibition was -8.67% (inactive).

On to `Cc1ccn2c(=O)c(NC(=O)c3cccc4ccccc34)c(C)nc2c1`, for which the inhibition was -5.92% (inactive).

`O=C(COC(=O)c1ccc(S(=O)(=O)N2CCc3ccccc3C2)cc1)NC(=O)NCc1ccco1`: the inhibition was -44.5% (inactive).

As for `CCOc1ccc(/C=C(/NC(=O)c2ccccc2)C(=O)NCCC(=O)O)cc1`, the inhibition is -7.39% (inactive).

For the molecule `COc1ccc(NC(=O)C(C)SCc2ccccc2)cc1` (stereo unspecified), the inhibition was 0.17% (inactive).

With `COc1ccc(NC(=O)c2cc([N+](=O)[O-])ccc2NC(=O)CNC2CCCCC2C)c(OC)c1` (stereo unspecified), the inhibition is -11.9% (inactive).

Consider `CCS(=O)(=O)N1Cc2ccccc2CC1C(=O)Nc1nc2ccc(F)cc2s1` (stereo unspecified), for which the inhibition is -18.8% (inactive).

Turning to `Cc1ccc(S(=O)(=O)NC(=O)COc2ccccc2C)cc1`, the inhibition was 7.88% (inactive).

As to `CC(Sc1nnc(-c2cccs2)n1C1CC1)C(=O)NCC1CCCO1` (stereo unspecified), the inhibition was 3.19% (inactive).

For the molecule `C[C@H](NS(=O)(=O)c1ccc(Cl)cc1)C(=O)OCC(=O)N1CCOCC1`, the inhibition is 3.78% (inactive).

`CC(=O)Nc1c2c(nn1-c1ccc(C)cc1C)CS(=O)C2` (stereo unspecified): the inhibition is -11.2% (inactive).

Take `COc1ccc(C(=O)OC(C)C(=O)NC2CCCC2)cc1S(=O)(=O)N1CCOCC1` (stereo unspecified): the inhibition is -4.37% (inactive).

Consider `O=C(CN1C(=O)NC2(CCCC2)C1=O)OCCOc1ccc(F)cc1`, for which the inhibition is 0.5% (inactive).

In the case of `C=CCn1c(-c2ccc(Cl)cc2)ccc(C#N)c1=O`, the inhibition was -12.4% (inactive).

As for `CCc1ccc(N(C(=O)c2csnn2)C(C(=O)NC2CCCCC2)c2cccnc2)cc1` (stereo unspecified), the inhibition was -1.12% (inactive).

Consider `O=C(NCc1ccccc1)C1=C[C@@H](c2ccccc2)C[C@@H](OCCCCO)O1`, for which the inhibition was -9.25% (inactive).

As to `O=C(COc1ccc(-c2ccccc2)cc1)NN=C1CCCC1`, the inhibition was -4.38% (inactive).

Consider `O=C(O)c1ccn(COc2ccc(Br)cc2)n1`, for which the inhibition is 5.52% (inactive).

Regarding `CCN(CC)C(=O)CSc1nnc(-c2cnccn2)n1-c1ccc(C)cc1`, the inhibition was -10.7% (inactive).

Turning to `CCOc1ccc(CN(C)C(=O)c2ccc(=O)[nH]c2)cc1`, the inhibition is 0.46% (inactive).

On to `Cn1nnnc1SCC(=O)NNC(=O)c1ccc(Br)cc1`, for which the inhibition was -1.13% (inactive).

`CC1CCC(CN2CCN=C2N(C)C)CC1` (stereo unspecified): the inhibition was -3.89% (inactive).

Consider `C[C@@H](NC(=O)c1nc[nH]c1C(=O)N1CCN(C(=O)OC(C)(C)C)CC1)c1ccccc1`, for which the inhibition is -6.88% (inactive).

Consider `O=C(CN(c1cc(C(F)(F)F)ccc1Cl)S(=O)(=O)c1ccccc1)NCc1cccnc1`, for which the inhibition is 4.36% (inactive).

On to `Cc1ccc2c(C)c(C(=O)N3CCN(c4ccncc4)CC3)oc2c1C`, for which the inhibition was 10.5% (inactive).

As to `CC(=O)N1Cc2ccccc2CC1C(=O)O` (stereo unspecified), the inhibition is -1.84% (inactive).

For the molecule `CCc1cccc2c(C=C(C#N)C#N)cn(CC(=O)N3CCCCC3)c12`, the inhibition was -5.84% (inactive).

Regarding `O=C(CSc1nnc(-c2ccoc2)o1)N1CCOCC1`, the inhibition is 6.68% (inactive).

In the case of `CC(C)(C)NS(=O)(=O)NC(=O)C1=C(N2CCCC2)COC1=O`, the inhibition was -1.86% (inactive).

As for `C/C(=N\NC(=O)c1ccc(CSc2nc(C)cc(C)n2)cc1)C1CCCCC1`, the inhibition was -1.11% (inactive).

Consider `CC(O)CN(Cc1ccc(Cl)cc1)CC(C)O` (stereo unspecified), for which the inhibition was 6.26% (inactive).

As for `CC(C)n1c(O)c(N=Nc2ccccn2)c2ccccc21`, the inhibition is 3.27% (inactive).

`CC(C)(C)S(=O)(=O)c1ccccc1-c1noc(-c2ccccc2)c1C(N)=O`: the inhibition was 8.18% (inactive).

For `O=C(COc1ccccc1Cl)N1CCCCCCC1`, the inhibition was -10.1% (inactive).

Take `Fc1ccccc1CCNc1nnnn1-c1ccccc1`: the inhibition is -6.29% (inactive).

As to `Nc1nc(-c2sc3nc4c(cc3c2N)CCCC4)nc(N2CCOCC2)n1`, the inhibition is -3.34% (inactive).

`COCCn1c(N)c(NCc2ccccc2)c(=O)[nH]c1=O`: the inhibition was -10.5% (inactive).

Turning to `Cc1ccc(NC(=O)C2(N3CCC3=O)CCCCC2)cc1`, the inhibition was 3.63% (inactive).

Take `Cc1ccc(Cl)cc1NC(=O)C1CCN(S(C)(=O)=O)CC1`: the inhibition is 5.08% (inactive).

Take `CC1CCCN(C(C(=O)Nc2ccc(C(C)C)cc2)c2ccc3c(c2)OCO3)C1` (stereo unspecified): the inhibition was 2.73% (inactive).

Take `NS(=O)(=O)c1ccc(CNC(=O)c2ccc(Cl)cc2[N+](=O)[O-])cc1`: the inhibition is -8.53% (inactive).

For the molecule `O=[N+]([O-])c1ccc2nc(-c3ccccn3)[nH]c2c1`, the inhibition is 4.37% (inactive).

In the case of `CC1CC(=NNC(=O)C2COc3ccccc3O2)CC(C)(C)C1` (stereo unspecified), the inhibition was -11% (inactive).

In the case of `CN(Cc1ccccc1)C(=O)COC(=O)c1ccccc1Nc1ccccc1`, the inhibition was -5.06% (inactive).

Take `CCC(=NC1CC(C)(C)NC(C)(C)C1)C1=C(O)CC(C)(C)CC1=O`: the inhibition was -1.22% (inactive).

Take `CC(Sc1nnc(Cc2ccc([N+](=O)[O-])cc2)o1)C(N)=O` (stereo unspecified): the inhibition was -0.21% (inactive).

For `O=C(Cn1ccc([N+](=O)[O-])n1)NCc1cccs1`, the inhibition was 2.31% (inactive).

As to `CCN(CC)c1ccc(C2C3CCCCC3(O)CCN2CC(=O)Nc2ccccc2)cc1` (stereo unspecified), the inhibition is 5.48% (inactive).

For the molecule `CCOC(=O)C1CCN(S(=O)(=O)c2ccc3c(c2)N(C(C)=O)CCO3)CC1`, the inhibition was 2.87% (inactive).

For `CCN(C(=O)CSc1nnnn1-c1ccccc1OC)C1CCS(=O)(=O)C1` (stereo unspecified), the inhibition is 2.72% (inactive).

For the molecule `C/C=C/C=C/C(=O)OCC(=O)Nc1ccc(Cl)cc1`, the inhibition is -1.55% (inactive).

With `Cc1ccc(S(=O)(=O)N[C@@H](Cc2ccccc2)C(=O)N2CCC(C(=O)N[C@H](C(=O)O)C(C)O)CC2)cc1` (stereo partly specified), the inhibition was -3.25% (inactive).

In the case of `COc1ccc(/C=N/N=C/c2c[nH]c(=O)c(C#N)c2Nc2ccccc2)cc1`, the inhibition was -1.73% (inactive).

As to `COCCNc1nc2nonc2nc1N1CCCC1c1nccs1` (stereo unspecified), the inhibition is -4.76% (inactive).

Take `Cc1cc(C(=O)OC(C)C(=O)NC2CCCCC2C)c(C)o1` (stereo unspecified): the inhibition was -0.91% (inactive).

On to `CCc1cccc(NC(=O)CCCN2C(=O)C(c3ccccc3)Oc3cccnc32)c1` (stereo unspecified), for which the inhibition is -9.9% (inactive).

Consider `CC(=O)c1ccc(N2CCN(C(=O)CCNC(=O)Cn3ccc4ccccc4c3=O)CC2)cc1`, for which the inhibition is -8.01% (inactive).

As for `C=C1C2C[C@H](O)C(C)(C)[C@@]2(O)[C@H](O)C[C@]23C[C@@](C)(O)[C@H](CC[C@H]12)[C@H]3O` (stereo partly specified), the inhibition is 8.16% (inactive).

As for `CC1(c2ccccc2)NC(=O)N(CC(=O)N2CC(=O)Nc3ccccc32)C1=O` (stereo unspecified), the inhibition is -3.96% (inactive).

By inhibition is commonly meant the change of the read-out against control, counted positive when it falls.
